Measurements published in the supplement of paper PMC10849652.
The full data set covers some 7,900 targets. This sample favours those with a hit. About 0.6% of all pairs of compound and target were hits. Unmarked numbers belong to inactive results.

Key:
Assay in all cases: log2 fold change, soluble protein after heating vs DMSO (PISA); higher = thermal stabilisation; K562 cells, 10 uM, 30 min; active = over 0.2 and 3.5 SD of the protein, either way, in both replicates (recomputed)
[1] = compound: CS(=O)(=O)c1ccc(-c2cnc(N)c(C(=O)Nc3ccccc3)n2)cc1
Method in brief: (§1)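 Soluble protein was defined as the supernatant after 21,000xg for 90 min. It came from K562 cells at 2×10^6 cells/mL given 10 μM compound for 30 min, heated in aliquots for 3 min across 48°C-58°C, pooled, and extracted in PBS with 0.5% NP-40 at 4°C, and was quantified by TMTpro 16plex LC-MS/MS with equalised channel sums. Thermal stability against control samples, from duplicates, is reported as log2 fold change.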

crizotinib = compound: C[C@@H](Oc1cc(-c2cnn(C3CCNCC3)c2)cnc1N)c1c(Cl)ccc(F)c1Cl [crizotinib]
Method in brief: as §1

[2] = compound: C[C@@H]1COCCN1C2=NC(=NC(=C2)C3(CC3)S(=O)(=O)C)C4=C5C=CNC5=CC=C4
Method in brief: as §1

[3] = compound: C[C@H](C1=CC=C(C=C1)C(=O)NC2=C3C=CNC3=NC=C2)N
Method in brief: as §1

duvelisib = compound: C[C@H](Nc1ncnc2nc[nH]c12)c1cc2cccc(Cl)c2c(=O)n1-c1ccccc1 [duvelisib]
Method in brief: as §1

gandotinib = compound: Cc1cc(Nc2cc(CN3CCOCC3)c3nc(C)c(Cc4ccc(Cl)cc4F)n3n2)n[nH]1 [gandotinib]
Method in brief: as §1

tozasertib = compound: Cc1cc(Nc2cc(N3CCN(C)CC3)nc(Sc3ccc(NC(=O)C4CC4)cc3)n2)n[nH]1 [tozasertib]
Method in brief: as §1

[4] = compound: Cc1cc(SCc2sc(-c3ccc(C(F)(F)F)cc3)nc2C)ccc1OCC(=O)O
Method in brief: as §1

doramapimod = compound: Cc1ccc(-n2nc(C(C)(C)C)cc2NC(=O)Nc2ccc(OCCN3CCOCC3)c3ccccc23)cc1 [doramapimod]
Method in brief: as §1

ispinesib = compound: Cc1ccc(C(=O)N(CCCN)[C@@H](c2nc3cc(Cl)ccc3c(=O)n2Cc2ccccc2)C(C)C)cc1 [ispinesib]
Method in brief: as §1

bafetinib = compound: Cc1ccc(NC(=O)c2ccc(CN3CC[C@H](N(C)C)C3)c(C(F)(F)F)c2)cc1Nc1nccc(-c2cncnc2)n1 [bafetinib]
Method in brief: as §1

[5] = compound: Cc1cccc(CC(=O)N2CCc3c2ccc(-c2cn(C)c4ncnc(N)c24)c3F)n1
Method in brief: as §1

nilotinib = compound: Cc1cn(-c2cc(NC(=O)c3ccc(C)c(Nc4nccc(-c5cccnc5)n4)c3)cc(C(F)(F)F)c2)cn1 [nilotinib]
Method in brief: as §1

[6] = compound: Cc1nc(Nc2n[nH]c3c2CN(C(=O)N[C@H](CN(C)C)c2ccccc2)C3(C)C)c2sccc2n1
Method in brief: as §1

dasatinib = compound: Cc1nc(Nc2ncc(C(=O)Nc3c(C)cccc3Cl)s2)cc(N2CCN(CCO)CC2)n1 [dasatinib]
Method in brief: as §1

[7] = compound: Cc1ncc(-c2ccnc(Nc3ccc(S(C)(=O)=O)cc3)n2)n1C(C)C
Method in brief: as §1

[8] = compound: Cn1cc(-c2ccc3c(c2)CCN3C(=O)Cc2cccc(C(F)(F)F)c2)c2c(N)ncnc21
Method in brief: as §1

[9] = compound: Cn1cc(-c2ccc3nnc(C(F)(F)c4ccc5ncccc5c4)n3n2)cn1
Method in brief: as §1

tipifarnib = compound: Cn1cncc1[C@@](N)(c1ccc(Cl)cc1)c1ccc2c(c1)c(-c1cccc(Cl)c1)cc(=O)n2C [tipifarnib]
Method in brief: as §1

mubritinib = compound: FC(F)(F)c1ccc(/C=C/c2nc(COc3ccc(CCCCn4ccnn4)cc3)co2)cc1 [mubritinib]
Method in brief: as §1

Chain of UniProt Q96CW6 (Q96CW6 whole entry, looked up): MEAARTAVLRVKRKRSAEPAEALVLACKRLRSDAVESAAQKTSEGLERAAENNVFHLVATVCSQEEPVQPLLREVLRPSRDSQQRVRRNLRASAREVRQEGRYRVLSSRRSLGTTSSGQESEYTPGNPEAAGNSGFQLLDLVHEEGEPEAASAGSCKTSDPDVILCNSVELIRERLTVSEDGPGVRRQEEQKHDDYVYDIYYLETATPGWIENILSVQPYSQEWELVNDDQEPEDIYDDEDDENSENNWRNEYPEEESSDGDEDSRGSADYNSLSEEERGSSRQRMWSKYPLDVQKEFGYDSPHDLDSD
Chain of UniProt Q5M775 (Q5M775 whole entry, looked up): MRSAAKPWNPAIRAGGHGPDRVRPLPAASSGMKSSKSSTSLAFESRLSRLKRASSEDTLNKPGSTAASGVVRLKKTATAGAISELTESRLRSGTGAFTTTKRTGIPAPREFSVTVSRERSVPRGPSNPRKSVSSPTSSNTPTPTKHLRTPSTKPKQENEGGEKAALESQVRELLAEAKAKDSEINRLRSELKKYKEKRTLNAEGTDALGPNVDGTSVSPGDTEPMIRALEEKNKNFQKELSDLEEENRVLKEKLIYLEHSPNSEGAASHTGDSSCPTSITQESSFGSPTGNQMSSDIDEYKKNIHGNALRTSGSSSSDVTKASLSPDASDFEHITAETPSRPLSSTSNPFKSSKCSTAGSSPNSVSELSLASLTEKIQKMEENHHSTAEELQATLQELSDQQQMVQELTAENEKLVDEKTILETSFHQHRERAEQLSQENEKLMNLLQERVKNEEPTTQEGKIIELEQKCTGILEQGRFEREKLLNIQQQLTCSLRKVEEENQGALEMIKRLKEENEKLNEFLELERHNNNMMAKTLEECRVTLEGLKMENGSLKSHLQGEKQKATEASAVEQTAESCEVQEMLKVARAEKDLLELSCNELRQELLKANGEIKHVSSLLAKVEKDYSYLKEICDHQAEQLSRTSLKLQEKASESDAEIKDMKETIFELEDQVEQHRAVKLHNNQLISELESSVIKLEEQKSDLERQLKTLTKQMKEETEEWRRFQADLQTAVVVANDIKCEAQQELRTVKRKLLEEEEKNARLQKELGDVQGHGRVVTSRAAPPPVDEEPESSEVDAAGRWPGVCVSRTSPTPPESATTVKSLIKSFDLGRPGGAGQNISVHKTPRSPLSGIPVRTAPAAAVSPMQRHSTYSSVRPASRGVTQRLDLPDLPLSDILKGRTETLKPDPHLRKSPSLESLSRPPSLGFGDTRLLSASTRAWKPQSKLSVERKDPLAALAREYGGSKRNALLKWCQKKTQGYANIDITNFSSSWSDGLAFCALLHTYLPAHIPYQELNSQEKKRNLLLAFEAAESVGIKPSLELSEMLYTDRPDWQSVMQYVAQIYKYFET
Chain of UniProt Q9Y4R8 (Q9Y4R8 whole entry, looked up): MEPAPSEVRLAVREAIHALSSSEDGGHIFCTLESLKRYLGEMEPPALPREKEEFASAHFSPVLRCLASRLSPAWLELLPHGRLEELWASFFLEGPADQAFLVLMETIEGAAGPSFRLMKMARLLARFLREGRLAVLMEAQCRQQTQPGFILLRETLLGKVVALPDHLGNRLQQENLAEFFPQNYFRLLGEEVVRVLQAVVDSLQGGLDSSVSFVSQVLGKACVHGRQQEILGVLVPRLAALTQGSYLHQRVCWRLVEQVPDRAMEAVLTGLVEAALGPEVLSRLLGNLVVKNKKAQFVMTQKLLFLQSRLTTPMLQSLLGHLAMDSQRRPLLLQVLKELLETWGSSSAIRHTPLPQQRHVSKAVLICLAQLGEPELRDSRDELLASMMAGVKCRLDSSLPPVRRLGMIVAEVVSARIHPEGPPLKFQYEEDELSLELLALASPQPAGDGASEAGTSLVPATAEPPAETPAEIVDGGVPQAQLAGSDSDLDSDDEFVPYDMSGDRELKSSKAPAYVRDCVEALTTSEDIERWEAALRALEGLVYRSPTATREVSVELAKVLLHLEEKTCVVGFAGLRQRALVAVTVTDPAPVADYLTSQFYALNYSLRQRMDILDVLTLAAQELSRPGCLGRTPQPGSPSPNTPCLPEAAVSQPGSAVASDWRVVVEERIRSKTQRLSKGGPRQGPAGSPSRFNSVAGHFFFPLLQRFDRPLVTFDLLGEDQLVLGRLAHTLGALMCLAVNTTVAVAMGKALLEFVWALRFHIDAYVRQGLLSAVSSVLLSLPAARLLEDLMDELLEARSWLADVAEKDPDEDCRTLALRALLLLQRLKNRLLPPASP
Chain of UniProt Q8WXA9 (Q8WXA9 whole entry, looked up): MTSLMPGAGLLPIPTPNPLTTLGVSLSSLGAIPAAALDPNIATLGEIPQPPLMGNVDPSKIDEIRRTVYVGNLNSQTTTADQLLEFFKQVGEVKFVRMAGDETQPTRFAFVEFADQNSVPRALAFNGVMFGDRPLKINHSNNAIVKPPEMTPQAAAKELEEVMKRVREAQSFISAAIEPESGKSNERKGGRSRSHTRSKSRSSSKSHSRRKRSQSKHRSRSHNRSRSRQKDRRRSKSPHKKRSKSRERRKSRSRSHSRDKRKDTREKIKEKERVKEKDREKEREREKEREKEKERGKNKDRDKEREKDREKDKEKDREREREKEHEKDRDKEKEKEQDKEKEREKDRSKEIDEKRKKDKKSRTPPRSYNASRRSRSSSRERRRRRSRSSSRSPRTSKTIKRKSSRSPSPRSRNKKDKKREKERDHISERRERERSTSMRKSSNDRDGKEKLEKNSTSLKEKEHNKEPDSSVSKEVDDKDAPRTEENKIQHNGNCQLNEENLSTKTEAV
Chain of UniProt O75663 (O75663 whole entry, looked up): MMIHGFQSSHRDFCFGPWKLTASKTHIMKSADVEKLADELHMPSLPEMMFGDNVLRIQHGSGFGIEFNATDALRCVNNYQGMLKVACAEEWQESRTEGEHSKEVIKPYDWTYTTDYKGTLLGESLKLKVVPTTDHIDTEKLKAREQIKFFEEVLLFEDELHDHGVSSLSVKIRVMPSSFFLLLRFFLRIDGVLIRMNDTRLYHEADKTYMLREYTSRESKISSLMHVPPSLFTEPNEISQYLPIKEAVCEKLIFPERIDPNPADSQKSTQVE
Chain of UniProt Q969Z0 (Q969Z0 whole entry, looked up): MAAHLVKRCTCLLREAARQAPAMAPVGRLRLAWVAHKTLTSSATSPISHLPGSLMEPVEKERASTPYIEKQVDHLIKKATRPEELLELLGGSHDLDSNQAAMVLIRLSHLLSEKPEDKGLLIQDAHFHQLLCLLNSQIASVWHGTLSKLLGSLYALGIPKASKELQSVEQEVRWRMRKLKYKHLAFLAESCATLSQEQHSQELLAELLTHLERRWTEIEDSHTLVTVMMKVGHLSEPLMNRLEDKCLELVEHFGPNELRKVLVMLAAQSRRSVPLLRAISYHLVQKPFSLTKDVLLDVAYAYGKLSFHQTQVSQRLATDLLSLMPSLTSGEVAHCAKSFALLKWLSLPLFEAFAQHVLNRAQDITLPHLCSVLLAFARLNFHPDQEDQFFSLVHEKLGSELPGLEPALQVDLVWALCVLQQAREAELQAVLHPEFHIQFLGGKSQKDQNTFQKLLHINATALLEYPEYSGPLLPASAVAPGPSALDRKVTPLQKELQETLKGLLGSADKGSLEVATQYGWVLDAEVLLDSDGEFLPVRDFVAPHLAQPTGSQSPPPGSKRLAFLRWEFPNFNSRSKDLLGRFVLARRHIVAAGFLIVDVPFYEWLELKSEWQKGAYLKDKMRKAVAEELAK
Chain of UniProt Q13501 (Q13501 whole entry, looked up): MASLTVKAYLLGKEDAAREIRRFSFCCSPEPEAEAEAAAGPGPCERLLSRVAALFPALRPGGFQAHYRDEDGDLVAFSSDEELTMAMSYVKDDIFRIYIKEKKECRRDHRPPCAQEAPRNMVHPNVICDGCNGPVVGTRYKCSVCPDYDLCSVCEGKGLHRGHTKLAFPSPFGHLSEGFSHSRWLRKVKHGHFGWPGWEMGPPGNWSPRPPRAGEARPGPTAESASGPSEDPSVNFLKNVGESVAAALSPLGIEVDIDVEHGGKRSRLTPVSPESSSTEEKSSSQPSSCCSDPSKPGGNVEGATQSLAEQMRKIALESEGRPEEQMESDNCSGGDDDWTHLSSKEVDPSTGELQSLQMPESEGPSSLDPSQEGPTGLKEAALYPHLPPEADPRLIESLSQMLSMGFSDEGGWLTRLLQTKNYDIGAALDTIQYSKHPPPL
Chain of UniProt O76094 (O76094 whole entry, looked up): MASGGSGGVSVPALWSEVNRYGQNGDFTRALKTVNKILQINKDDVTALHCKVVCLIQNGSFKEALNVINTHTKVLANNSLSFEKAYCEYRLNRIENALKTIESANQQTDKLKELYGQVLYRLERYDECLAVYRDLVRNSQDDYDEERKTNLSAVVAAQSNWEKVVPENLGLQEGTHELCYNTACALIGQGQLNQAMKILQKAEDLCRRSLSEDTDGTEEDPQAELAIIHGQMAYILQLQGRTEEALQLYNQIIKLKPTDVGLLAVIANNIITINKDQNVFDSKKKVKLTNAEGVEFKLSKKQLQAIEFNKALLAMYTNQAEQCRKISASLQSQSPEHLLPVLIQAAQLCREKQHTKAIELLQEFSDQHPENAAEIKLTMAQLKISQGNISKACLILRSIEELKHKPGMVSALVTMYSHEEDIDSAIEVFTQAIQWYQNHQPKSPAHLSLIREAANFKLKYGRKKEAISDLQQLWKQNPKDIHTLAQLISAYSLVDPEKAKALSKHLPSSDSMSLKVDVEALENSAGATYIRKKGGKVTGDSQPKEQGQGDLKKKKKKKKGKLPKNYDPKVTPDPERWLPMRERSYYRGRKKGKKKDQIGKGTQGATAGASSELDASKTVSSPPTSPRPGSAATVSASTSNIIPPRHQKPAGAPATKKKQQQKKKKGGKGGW

Target | log2 fold change [1] | log2 fold change (crizotinib) | log2 fold change [2] | log2 fold change [3] | log2 fold change (duvelisib) | log2 fold change (gandotinib) | log2 fold change (tozasertib) | log2 fold change [4] | log2 fold change (doramapimod) | log2 fold change (ispinesib) | log2 fold change (bafetinib) | log2 fold change [5] | log2 fold change (nilotinib) | log2 fold change [6] | log2 fold change (dasatinib) | log2 fold change [7] | log2 fold change [8] | log2 fold change [9] | log2 fold change (tipifarnib) | log2 fold change (mubritinib)
STK39 (UniProt Q9UEW8) | 0.109 | -0.174 | 0.028 | 0.061 | 0.007 | -0.038 | -0.049 | 0.048 | -0.027 | -0.038 | -0.09 | 0 | -0.076 | -0.028 | -0.108 | -0.016 | -0.008 | -0.032 | -0.031 | -0.083
SLC7A6OS (UniProt Q96CW6) | 0.047 | -0.04 | 0.004 | -0.133 | 0.047 | -0.081 | 0.028 | -0.049 | 0.214 | 0.077 | -0.062 | 0.15 | -0.019 | -0.035 | 0.004 | -0.031 | 0.026 | -0.13 | 0.06 | 0.058
SPECC1 (UniProt Q5M775) | -0.104 | -0.085 | -0.02 | 0.045 | 0.014 | -0.18 | 0.007 | -0.036 | 0.137 | -0.079 | -0.102 | -0.1 | -0.108 | -0.133 | -0.067 | 0.063 | -0.035 | 0.089 | 0.028 | 0.044
SLC27A4 (UniProt Q6P1M0) | -0.008 | 0.069 | 0.059 | -0.015 | 0.082 | 0.122 | 0.001 | 0.123 | 0 | -0.103 | -0.026 | 0.022 | -0.098 | -0.101 | -0.113 | 0.011 | 0.003 | 0.009 | 0.124 | 0.598 (active)
SQSTM1 (UniProt Q13501) | 0.1 | -0.149 | -0.059 | 0.042 | 0 | 0.168 | 0.044 | -0.027 | 0.008 | -0.019 | -0.138 | 0.056 | 0.042 | -0.227 | -0.006 | 0.172 | 0.001 | 0.022 | 0.186 | 0.034
TGFBI (UniProt Q15582) | -0.021 | -0.047 | 0.215 | 0.181 | 0.067 | -0.451 | 0.031 | 0.043 | -0.182 | -0.159 | -0.241 | 0.148 | -0.099 | 0.054 | -0.04 | 0.167 | 0.197 | 0.098 | -0.063 | -0.02
SUN2 (UniProt Q9UH99) | -0.001 | -0.094 | 0.063 | 0.044 | -0.008 | 0.004 | -0.008 | 0.05 | 0.077 | -0.104 | -0.04 | 0.016 | -0.007 | -0.036 | 0.004 | -0.071 | -0.052 | -0.008 | 0.013 | -0.064
SREK1 isoform 2 (UniProt Q8WXA9) | 0.317 | -0.05 | -0.005 | -0.345 | 0.026 | 0.014 | 0.003 | 0.105 | -0.027 | 0.059 | 0.07 | 0.015 | 0.156 | -0.593 (active) | -0.095 | 0.005 | -0.006 | -0.11 | 0.031 | 0.063
SRP72 (UniProt O76094) | 0.021 | -0.121 | -0.017 | 0.167 | -0.004 | -0.08 | 0.068 | 0.154 | 0.051 | -0.185 | 0.05 | 0.048 | -0.117 | -0.03 | -0.186 | 0.108 | -0.052 | -0.052 | -0.148 | -0.036
TELO2 (UniProt Q9Y4R8) | -0.022 | -0.055 | 0.013 | 0.233 | -0.055 | -0.198 | 0.013 | 0.176 | 0.094 | -0.136 | 0.069 | 0.158 | -0.023 | -0.041 | -0.039 | 0.039 | -0.058 | 0.046 | -0.185 | 0.103
SUPT5H (UniProt O00267) | 0.057 | 0.049 | 0.129 | -0.057 | 0.084 | -0.043 | 0 | 0.079 | -0.043 | 0.02 | -0.044 | 0.033 | -0.055 | -0.042 | -0.082 | 0.01 | 0.024 | 0.036 | -0.037 | 0.031
SLC27A2 (UniProt O14975) | 0.273 (active) | 0.046 | -0.005 | -0.031 | 0.094 | 0.094 | 0.166 | 0.108 | 0.027 | -0.056 | 0.044 | 0.005 | 0.179 | -0.104 | -0.106 | 0.025 | 0.054 | 0.073 | 0.187 | -0.001
TBRG4 (UniProt Q969Z0) | -0.041 | -0.676 (active) | 0.137 | -0.005 | 0.066 | -0.364 | 0.04 | 0.174 | -0.081 | -0.254 | -0.137 | -0.035 | -0.027 | -0.291 | -0.513 | 0.006 | 0.095 | 0.003 | -0.317 | -0.277
SLC25A36 (UniProt Q96CQ1) | 0.016 | 0.067 | -0.061 | -0.011 | 0.195 | 0.313 | -0.059 | -0.089 | -0.027 | -0.021 | -0.049 | -0.003 | -0.01 | 0.182 | -0.136 | -0.138 | 0.033 | -0.004 | -0.075 | -0.078
SMG1 (UniProt Q96Q15) | 0.04 | 0.012 | -0.083 | 0.016 | 0.02 | -0.024 | -0.013 | 0.098 | 0.051 | 0.033 | 0.059 | -0.012 | 0.03 | -0.061 | -0.266 | -0.015 | -0.035 | 0.023 | -0.098 | 0.064
TIPRL (UniProt O75663) | 0.065 | -0.167 | 0.143 | -0.023 | -0.016 | -0.159 | -0.011 | 0.065 | -0.034 | -0.055 | -0.052 | 0.066 | -0.022 | -0.025 | -0.103 | -0.035 | 0.032 | 0.048 | -0.16 | 0.098
